Results published in PubChem BioAssay (NCATS).
Inconclusive results are not listed. Active and inactive are the calls of the source. Unless noted, the call rests on the fitted dose curve; in most records, active means well fitted curve in the direction sought with a large enough effect; inconclusive means small, poorly fitted or top-dose-only effect, or another doubt; inactive means no such curve, though single readings can be large; an effect the other way counts as inactive or inconclusive.

How the values were obtained:
[1] = target: ATP-dependent DNA helicase Q1 (Homo sapiens) (UniProt P46063); test: qHTS Validation Assay for Inhibitors of RecQ-Like Dna Helicase 1 (RECQ1) (AID 2353)
Chain of ATP-dependent DNA helicase Q1 (Homo sapiens) (P46063 whole entry, looked up): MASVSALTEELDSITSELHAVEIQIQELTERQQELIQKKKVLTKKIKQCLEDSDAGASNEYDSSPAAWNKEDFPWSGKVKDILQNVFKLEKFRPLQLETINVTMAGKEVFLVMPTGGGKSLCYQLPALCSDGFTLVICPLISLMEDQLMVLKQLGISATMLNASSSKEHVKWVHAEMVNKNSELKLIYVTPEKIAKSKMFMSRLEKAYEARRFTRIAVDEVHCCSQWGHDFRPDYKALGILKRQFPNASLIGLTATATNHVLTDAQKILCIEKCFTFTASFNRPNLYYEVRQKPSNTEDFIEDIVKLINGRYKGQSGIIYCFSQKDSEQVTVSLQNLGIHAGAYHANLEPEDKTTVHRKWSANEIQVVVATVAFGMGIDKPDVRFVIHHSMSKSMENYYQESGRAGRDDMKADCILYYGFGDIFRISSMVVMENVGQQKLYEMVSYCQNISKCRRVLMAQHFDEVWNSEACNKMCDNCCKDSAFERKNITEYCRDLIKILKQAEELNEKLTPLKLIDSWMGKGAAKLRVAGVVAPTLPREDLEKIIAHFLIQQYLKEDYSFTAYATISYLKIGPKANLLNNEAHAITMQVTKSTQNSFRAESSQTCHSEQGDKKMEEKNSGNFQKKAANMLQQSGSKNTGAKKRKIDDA
In short: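 RECQ1T1 50 nM; forked duplex (20 bp + 30-nt ss tails) 200 nM, ATP 2 mM final; pH 8.0, 2 mM MgCl2, 2.5 ug/ml poly(dI-dC); 15 min compound preincubation; discontinuous kinetic read over 2 h at RT.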

[2] = target: RecQ-like DNA helicase BLM (Homo sapiens) (UniProt P54132); test: qHTS Validation Assay for Inhibitors of Bloom's syndrome helicase (BLM) (AID 2364)
In short: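 Forked 20-bp duplex substrate (200 nM, TAMRA/BHQ-2) plus 2 mM ATP added after 15 min compound preincubation with 50 nM enzyme, pH 8.0, poly(dI-dC) 2.5 ug/ml. Strand separation followed by fluorescence (525/598 nm) over 2 h, normalized to enzyme-free and DMSO controls.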

[3] = Quantitative high throughput screen for delayed death inhibitors of the malarial parasite plastid, 96 hour incubation (AID 488745); details: Plasmodium falciparum growth; further: potency means the concentration at half of the fitted maximal effect; nearly all actives have a fitted effect of over 70% in size
In short: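 Readout is firefly luciferase luminescence from an integrated reporter in P. falciparum; lower signal marks inhibited growth. Cultures at 2% hematocrit and 0.1% parasitemia were treated with compound across two generations (96 h, 37 C, 5% CO2).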

[4] = Quantitative high throughput screen for delayed death inhibitors of the malarial parasite plastid, 48 hour incubation (AID 488752); details: Plasmodium falciparum growth; further: potency means the concentration at half of the fitted maximal effect; nearly all actives have a fitted effect of over 65% in size
In short: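 First, compound was pinned into RPMI 1640 medium containing 0.5% Albumax. Next, reporter-parasite-infected erythrocytes were added to 2% hematocrit and 0.1% parasitemia. After 48 h at 37 C under 5% CO2, luciferase detection reagent was added and luminescence read.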

[5] = target: M-phase phosphoprotein 8 (Homo sapiens) (UniProt Q99549); test: qHTS Validation Assay for Inhibitors for MPP8 Chromodomain Interactions with Methylated Histone Tails (AID 488949);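 further: AlphaScreen signal from MPP8 chromodomain bound to biotinylated H3K9me3 peptide; top concentration of the series differs between compounds; nearly all actives have a fitted effect of over 55% in size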
Chain of M-phase phosphoprotein 8 (Homo sapiens) (Q99549 whole entry, looked up): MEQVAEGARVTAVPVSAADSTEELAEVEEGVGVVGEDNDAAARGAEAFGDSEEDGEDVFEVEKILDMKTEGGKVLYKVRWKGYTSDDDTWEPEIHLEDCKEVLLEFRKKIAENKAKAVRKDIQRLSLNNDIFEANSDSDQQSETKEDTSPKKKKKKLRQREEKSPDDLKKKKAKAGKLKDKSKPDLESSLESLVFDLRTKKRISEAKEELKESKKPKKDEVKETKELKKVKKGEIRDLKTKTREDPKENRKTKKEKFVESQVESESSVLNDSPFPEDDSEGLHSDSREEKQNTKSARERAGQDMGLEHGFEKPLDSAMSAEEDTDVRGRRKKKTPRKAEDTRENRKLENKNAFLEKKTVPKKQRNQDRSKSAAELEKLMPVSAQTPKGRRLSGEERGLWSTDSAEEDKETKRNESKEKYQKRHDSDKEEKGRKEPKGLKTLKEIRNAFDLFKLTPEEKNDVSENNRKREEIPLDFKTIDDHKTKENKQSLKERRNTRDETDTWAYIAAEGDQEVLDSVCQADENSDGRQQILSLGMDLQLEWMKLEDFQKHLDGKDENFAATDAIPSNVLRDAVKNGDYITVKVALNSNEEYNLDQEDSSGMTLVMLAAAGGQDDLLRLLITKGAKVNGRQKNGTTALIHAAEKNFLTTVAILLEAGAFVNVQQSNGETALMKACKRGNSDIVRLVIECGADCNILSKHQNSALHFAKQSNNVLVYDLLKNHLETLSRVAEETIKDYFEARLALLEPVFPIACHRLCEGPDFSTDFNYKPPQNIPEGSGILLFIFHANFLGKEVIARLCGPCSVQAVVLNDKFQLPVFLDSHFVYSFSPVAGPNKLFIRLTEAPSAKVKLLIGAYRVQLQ
In short: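 AlphaScreen proximity signal from streptavidin donor and Ni-chelate acceptor beads (10 ug/mL each) reported binding of MPP8 to trimethyl-K9 H3(1-18) peptide, both at 50 nM. The complex formed 30 min before a 30 min compound exposure at room temperature, in PBS pH 7.4.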

[6] = qHTS for differential inhibitors of proliferation of Plasmodium falciparum line W2 (AID 1883); details: Plasmodium falciparum W2 proliferation inhibition;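 further: potency means the concentration at half of the fitted maximal effect; parasites grown with compound for 72 h before lysis and staining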
[7] = qHTS for differential inhibitors of proliferation of Plasmodium falciparum line HB3 (AID 1886);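 further: parasites grown with compound for 72 h before SYBR Green readout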
[8] = Cytometric Cell-Based qHTS for Inhibitors of the mTORC1 Signaling Pathway in MEF (Tsc2-/-, p53-/-) Cells (AID 2660);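 further: Tsc2 and p53 null MEFs carrying empty vector with compound for 24 h; percent of cells above a phospho-rpS6 to PI ratio cutoff in each well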
In short: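 Immunofluorescence qHTS of rpS6 Ser235/236 phosphorylation: MEFs (Tsc2-/-, p53-/-) treated 24 h, 37 C, in DMEM + 10% FBS. Alexa-488 signal normalized to PI count, referenced to rapamycin (7.5 nM) and DMSO; PI cell number recorded for viability.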

[9] = High Content Imaging Cell-Based qHTS for Inhibitors of the mTORC1 Signaling Pathway in MEF (Tsc2-/-, p53-/-) Cells (AID 2666); details: at 38.3 µM (top of the series);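 further: percent of cells scored positive for phospho-rpS6 Ser235/236 immunostaining by imaging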
In short: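 Tsc2-/-, p53-/- MEFs (empty-vector stable) grown in DMEM + 10% FBS were exposed to compounds for 24 hrs at 37 degree Celsius, fixed, and stained with Alexa-488 anti-phospho-rpS6 Ser235/236 plus Hoechst. Imaging gave the percentage of positive cells per well.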

[10] = High Content Imaging Cell-Based qHTS for Inhibitors of the mTORC1 Signaling Pathway in MEF Cells (AID 2667);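 further: Tsc2-/- p53-/- MEFs stably re-expressing wild-type Tsc2 exposed 24 h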
In short: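 Tsc2-/-, p53-/- MEFs stably re-expressing WT Tsc2, grown in DMEM + 10% FBS, were treated with compounds for 24 hrs at 37 degree Celsius, fixed, and stained with Alexa-488 phospho-rpS6 Ser235/236 antibody plus Hoechst; results given as % positive cells.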

[11] = Validation screen for small molecules that induce DNA re-replication in MCF 10A normal breast cells (AID 463097); further: nearly all actives have a fitted effect of over 60% in size
In short: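 Read-out is Hoechst total nuclear intensity by fluorescence scanning imager, flagging increased high-DNA-content nuclei. Compounds were incubated with MCF 10A cells for 48 hr (37 C, 5% CO2) before 40 min staining.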

[12] = target: Ubiquitin carboxyl-terminal hydrolase 2 (Homo sapiens) (UniProt O75604); test: qHTS Validation Assay for Inhibitors of Ubiquitin-specific Protease USP2a Using CHOP2 as the Reporter (AID 463106)
In short: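 Readout was coupled fluorescence (Ex 485/Em 531 nm), read 60 min after adding 25 nM final Ub-CHOP2 and 25 nM reporter substrate. Beforehand, 10 nM final USP2 core had 30 min at RT with compound in pH 8.0 buffer. Curves were fitted after normalization to NEM and flagged for artifacts using time-zero reads.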

[13] = target: DNA polymerase III PolC-type (Bacillus subtilis (strain 168)) (UniProt P13267); test: qHTS Validation Assay for the Inhibitors of DNA Replication in Gram-Positive Bacteria (AID 485295);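 further: reconstituted holoenzyme with PolC plus beta clamp SSB and primase; PicoGreen fluorescence of double-stranded DNA made on primed circular M13 template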
Chain of DNA polymerase III PolC-type (Bacillus subtilis (strain 168)) (P13267 whole entry, looked up): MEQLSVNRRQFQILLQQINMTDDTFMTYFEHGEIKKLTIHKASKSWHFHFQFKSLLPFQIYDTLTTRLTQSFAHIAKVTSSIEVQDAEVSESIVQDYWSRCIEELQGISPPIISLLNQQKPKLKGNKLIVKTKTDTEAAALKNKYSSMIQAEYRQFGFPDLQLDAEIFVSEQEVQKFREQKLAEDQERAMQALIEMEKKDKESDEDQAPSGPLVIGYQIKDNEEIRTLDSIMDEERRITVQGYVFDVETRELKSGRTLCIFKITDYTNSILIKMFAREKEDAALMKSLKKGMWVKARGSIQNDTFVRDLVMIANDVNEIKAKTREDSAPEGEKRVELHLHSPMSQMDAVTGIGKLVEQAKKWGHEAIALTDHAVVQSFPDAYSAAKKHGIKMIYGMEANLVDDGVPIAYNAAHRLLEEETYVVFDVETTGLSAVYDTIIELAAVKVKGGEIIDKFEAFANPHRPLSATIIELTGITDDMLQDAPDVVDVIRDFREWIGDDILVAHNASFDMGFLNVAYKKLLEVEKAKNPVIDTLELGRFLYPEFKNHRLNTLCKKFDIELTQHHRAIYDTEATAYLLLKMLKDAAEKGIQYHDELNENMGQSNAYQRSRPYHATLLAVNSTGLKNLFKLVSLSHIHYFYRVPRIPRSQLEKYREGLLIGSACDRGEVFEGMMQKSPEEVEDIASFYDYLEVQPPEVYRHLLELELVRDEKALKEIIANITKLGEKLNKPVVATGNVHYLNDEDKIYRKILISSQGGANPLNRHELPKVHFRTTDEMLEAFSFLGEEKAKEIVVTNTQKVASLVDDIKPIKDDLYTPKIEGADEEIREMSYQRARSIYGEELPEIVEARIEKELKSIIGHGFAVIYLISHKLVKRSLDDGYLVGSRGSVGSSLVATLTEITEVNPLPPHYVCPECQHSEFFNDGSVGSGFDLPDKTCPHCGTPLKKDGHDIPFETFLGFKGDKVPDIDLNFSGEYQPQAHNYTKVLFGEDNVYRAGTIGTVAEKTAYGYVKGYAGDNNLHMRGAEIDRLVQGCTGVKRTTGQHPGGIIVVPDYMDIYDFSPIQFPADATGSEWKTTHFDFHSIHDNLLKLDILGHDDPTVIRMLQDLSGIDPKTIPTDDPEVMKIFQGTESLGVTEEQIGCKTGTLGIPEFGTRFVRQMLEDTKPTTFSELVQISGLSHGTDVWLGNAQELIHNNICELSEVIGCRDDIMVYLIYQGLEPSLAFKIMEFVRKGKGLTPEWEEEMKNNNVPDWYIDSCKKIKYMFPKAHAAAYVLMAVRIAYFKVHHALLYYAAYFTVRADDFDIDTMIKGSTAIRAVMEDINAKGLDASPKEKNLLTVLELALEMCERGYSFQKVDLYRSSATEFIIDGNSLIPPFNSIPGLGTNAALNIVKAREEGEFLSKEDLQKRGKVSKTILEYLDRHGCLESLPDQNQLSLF
In short: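 Double-stranded DNA product detected by PicoGreen fluorescence after EDTA quench. Compound incubated with B. subtilis holoenzyme (PolC, beta subunit, SSB, primase) before substrate addition; primed replication of M13Gori with dNTPs and NTPs at room temperature; DMSO defines 0% inhibition.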

[14] = target: Tumor susceptibility gene 101 protein (Homo sapiens) (UniProt Q99816); test: qHTS Validation Assay for Iinhibitors of HIV-1 Budding by Blocking the Interaction of PTAP/TSG101 (AID 485342; calls by dose curve)
Chain of Tumor susceptibility gene 101 protein (Homo sapiens) (Q99816 whole entry, looked up, the tested form may be a part): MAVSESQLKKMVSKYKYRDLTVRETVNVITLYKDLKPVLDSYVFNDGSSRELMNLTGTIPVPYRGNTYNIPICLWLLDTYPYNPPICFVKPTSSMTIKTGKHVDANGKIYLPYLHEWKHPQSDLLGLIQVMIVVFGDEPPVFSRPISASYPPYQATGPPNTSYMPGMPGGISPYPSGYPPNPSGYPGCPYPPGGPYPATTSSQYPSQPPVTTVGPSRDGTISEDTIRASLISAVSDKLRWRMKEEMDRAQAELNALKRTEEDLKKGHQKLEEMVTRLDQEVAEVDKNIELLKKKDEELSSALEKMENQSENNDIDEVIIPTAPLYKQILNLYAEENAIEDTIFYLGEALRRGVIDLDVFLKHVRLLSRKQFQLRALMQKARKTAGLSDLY
In short: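 Fluorescence polarization of 50 nM FITC-PTAP peptide bound to 10 uM Tsg101 binding domain was read after 20 min room-temperature incubation with compounds, in 10 mM HEPES pH 7.5, 0.15 M NaCl, 0.01% Tween 20.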

[15] = target: Beta-2 adrenergic receptor (Homo sapiens) (UniProt P07550); test: qHTS validation assay of beta-arrestin-biased ligands of beta2-adrenergic receptor (AID 485366)
In short: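 Agonism was measured as beta-arrestin recruitment to recombinant beta2-AR, releasing tTA to drive luciferase. Cells were exposed for 18 hr at 37 degrees C to a series up to 46 microM. %Activity from corrected luminescence gave concentration-response curves.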

[16] = target: ATP-dependent 6-phosphofructokinase (Trypanosoma brucei brucei) (UniProt O15648); test: qHTS Validation Assay to Find Inhibitors of T. brucei phosphofructokinase (AID 485368); details: T. brucei PFK enzyme assay, qHTS 7-point titration; at 57.5 µM (top of the series)
Chain of ATP-dependent 6-phosphofructokinase (Trypanosoma brucei brucei) (O15648 whole entry, looked up): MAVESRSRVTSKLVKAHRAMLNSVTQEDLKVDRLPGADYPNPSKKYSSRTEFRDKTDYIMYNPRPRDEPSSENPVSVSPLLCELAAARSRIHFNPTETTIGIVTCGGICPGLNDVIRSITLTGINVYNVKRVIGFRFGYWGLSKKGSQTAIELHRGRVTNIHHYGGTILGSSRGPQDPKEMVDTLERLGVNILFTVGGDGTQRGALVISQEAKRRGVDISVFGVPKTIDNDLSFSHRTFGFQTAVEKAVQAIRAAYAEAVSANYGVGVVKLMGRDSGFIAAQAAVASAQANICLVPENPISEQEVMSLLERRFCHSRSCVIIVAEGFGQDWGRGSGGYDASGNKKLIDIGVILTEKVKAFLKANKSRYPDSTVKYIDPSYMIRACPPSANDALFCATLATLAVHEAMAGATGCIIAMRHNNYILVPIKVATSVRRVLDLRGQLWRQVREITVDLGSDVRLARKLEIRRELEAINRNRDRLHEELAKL
In short: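 ADP-Glo luminescence, two-step: residual ATP depleted, then ADP converted to ATP for luciferase. Enzyme 1.25 nM, F6P 0.5 mM, ATP 0.1 mM, pH 8.0 TEA buffer, 45 min RT. Curves fitted and classed by quality and efficacy.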

[17] = target: Thioredoxin reductase 1, cytoplasmic (Rattus norvegicus) (UniProt O89049); test: qHTS Assay for Substrates of Mammalian Selenoprotein Thioredoxin Reductase 1 (TrxR1) (AID 488772);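 further: a drop in NADPH fluorescence below the no-compound background marks a TrxR1 substrate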
Chain of Thioredoxin reductase 1, cytoplasmic (Rattus norvegicus) (O89049 whole entry, looked up): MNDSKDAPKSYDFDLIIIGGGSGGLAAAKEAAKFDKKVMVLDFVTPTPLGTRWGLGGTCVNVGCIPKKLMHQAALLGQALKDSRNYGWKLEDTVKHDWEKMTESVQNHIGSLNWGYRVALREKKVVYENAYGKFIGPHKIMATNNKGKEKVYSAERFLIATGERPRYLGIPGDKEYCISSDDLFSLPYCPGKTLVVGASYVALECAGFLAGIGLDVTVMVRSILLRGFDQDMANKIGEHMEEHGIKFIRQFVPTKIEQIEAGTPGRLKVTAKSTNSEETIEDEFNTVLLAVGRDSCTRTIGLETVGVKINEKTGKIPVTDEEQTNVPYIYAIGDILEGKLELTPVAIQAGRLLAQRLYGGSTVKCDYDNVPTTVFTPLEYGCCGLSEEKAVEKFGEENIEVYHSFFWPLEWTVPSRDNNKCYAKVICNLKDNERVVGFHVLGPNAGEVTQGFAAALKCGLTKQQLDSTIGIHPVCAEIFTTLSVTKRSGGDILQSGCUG
In short: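 In this dual-purpose format, potential substrates are identified from the first fluorescence read after selenite addition, not from the 8-minute delta. Rat enzyme is preincubated with NADPH and then with compound at ~22 deg C.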

[18] = target: Thioredoxin reductase 1, cytoplasmic (Rattus norvegicus) (UniProt O89049); test: qHTS Assay for Inhibitors of Mammalian Selenoprotein Thioredoxin Reductase 1 (TrxR1) (AID 488773);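 further: drop in NADPH fluorescence over an 8 min run after selenite addition; nearly all actives have a fitted effect of over 40% in size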
In short: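 Inhibition is scored from the loss of NADPH fluorescence between first and last reads of an 8-min kinetic run. Selenite (400 uM) was the substrate, added after 15 min compound preincubation at room temperature.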

[19] = target: Flap endonuclease 1 (Homo sapiens) (UniProt P39748); test: qHTS Validation Assay for the Inhibitors of Human Flap endonuclease 1 (FEN1) (AID 488816)
Chain of Flap endonuclease 1 (Homo sapiens) (P39748 whole entry, looked up): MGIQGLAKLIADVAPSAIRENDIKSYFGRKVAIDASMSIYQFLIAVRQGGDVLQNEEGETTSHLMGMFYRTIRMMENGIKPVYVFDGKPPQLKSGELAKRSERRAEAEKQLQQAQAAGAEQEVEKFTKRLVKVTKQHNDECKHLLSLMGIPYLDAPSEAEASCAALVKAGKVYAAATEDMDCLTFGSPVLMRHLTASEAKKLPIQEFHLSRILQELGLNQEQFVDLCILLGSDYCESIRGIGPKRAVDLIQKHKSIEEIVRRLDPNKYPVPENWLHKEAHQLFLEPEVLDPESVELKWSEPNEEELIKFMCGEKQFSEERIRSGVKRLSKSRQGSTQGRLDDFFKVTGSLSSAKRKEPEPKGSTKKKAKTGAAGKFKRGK
In short: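 qHTS format: compounds and 10 nM FEN1 incubated 15 min at room temperature before adding 50 nM substrate. Cleavage followed by reads at 0 and 15 min; normalized data fitted to a four-parameter Hill curve.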

[20] = target: Chromobox protein homolog 1 (Homo sapiens) (UniProt P83916); test: qHTS Validation Assay for Inhibitors of HP1-beta Chromodomain Interactions with Methylated Histone Tails (AID 488953);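 further: loss of AlphaScreen luminescence from HP1-beta binding biotinylated H3K9me3 peptide; nearly all actives have a fitted effect of over 50% in size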
Chain of Chromobox protein homolog 1 (Homo sapiens) (P83916 whole entry, looked up): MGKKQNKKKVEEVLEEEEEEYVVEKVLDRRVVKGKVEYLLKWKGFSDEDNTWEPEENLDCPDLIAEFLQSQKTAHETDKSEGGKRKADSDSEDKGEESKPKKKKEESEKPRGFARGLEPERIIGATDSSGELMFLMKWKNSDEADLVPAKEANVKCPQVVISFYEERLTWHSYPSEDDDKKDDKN
In short: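 Disruption of preformed HP1-beta:H3K9me3 peptide complexes (both 50 nM, PBS pH 7.4 with 0.01% Tween-20) is measured by AlphaScreen after 30 min compound exposure at room temperature, using streptavidin donor and nickel chelate acceptor beads at 10 ug/mL final.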

Measured: Potency

CC[C@H](CO)Nc1nc(NCc2ccccc2)c2ncn(C(C)C)c2n1
inactive: [1] | [2] | [5]
active: [3] 1.04 µM | [4] 4.65 µM

O=c1c2ccccc2nc2n1CCc1c-2[nH]c2ccccc12
active: [6] 12.6 µM
not listed: [2] | [3] | [4]
inactive: all other assays above
